Measurements as given in PubChem BioAssay (NCI).
Compounds without any hit were thinned out: in the full panel of roughly 83,000, 20% have a hit.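 Plates (96-well) were seeded with cells, treated with compound at one concentration, and incubated for 48 hours before percent growth was determined.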 A number with no mark means an inactive call. The source made the active and inactive calls. How the source made its calls: active means growth percent below 10; inactive means the rest.

tested on: HS 578T breast; experiment: NCI-60 one-dose screen, 48 h (100 = growth as untreated, 0 = no growth, -100 = all killed); conditions: 10 µM unless noted

SMILES | growth
Fc1cccc(CNc2nc(SCCN3CCOCC3)nc3c2cnn3CC(Cl)c2ccc(Br)cc2)c1 (centres undefined) | 19.2%
O=C(Nc1nc2ccc([N+](=O)[O-])cc2s1)Nc1ccc(Cl)cc1Cl | 46.4%
Nc1nnc(CS(=O)(=O)c2ccccc2)s1 | 86%
CCCCCCCCc1ccc(C(=O)Nc2ccc(C)cc2C(=O)O)cc1 | 105%
COc1ccc2c(c1)c(-c1cc(N)n3nc(-c4c[nH]c5ccccc45)cc3n1)cn2C | -17.9% (active)
Clc1ccc(CNc2nc(SCCN3CCOCC3)nc3c2cnn3CC(Cl)c2ccc(Br)cc2)cc1 (centres undefined) | 49.4%
CCC(=O)c1cc(C(=O)OC)c2ccc3c4ccccc4ccc3n12 | 63.3%
Nc1cc(-c2c[nH]c3ccc(Cl)cc23)nc2cc(-c3c[nH]c4ccccc34)nn12 | -3.21% (active)
CCCCNc1ccc2c3c(cccc13)C(=O)N(NCC(O)COc1ccc3c(C)cc(=O)oc3c1)C2=O (centres undefined) | 80.7%
O=C(OCCOCCO)N(c1cccc(Br)c1)c1nc(SCCN2CCOCC2)nc2c1cnn2CC(Cl)c1ccc(Br)cc1 (centres undefined) | -2.13% (active)
CCN1C(=O)N(CC)C2NNC(Sc3c(C(=O)O)c4ccccc4n(CC(C)C)c3=O)=NC21 (centres undefined) | -2.68% (active)
CCN1C(=O)N(CC)C2NNC(Sc3c(C(=O)O)c4ccccc4n(CCC(C)C)c3=O)=NC21 (centres undefined) | -14.6% (active)
COc1ccc(C(=O)c2cc(C(C)=O)c3c(C)cc(C)cn23)cc1 | 43.4%
O=C(N/N=C/c1ccc(Cl)cc1)c1ccc(OCc2nc3ccc(Cl)cc3[nH]2)cc1 | 25.2%
